This note sets out measurements from PubChem BioAssay (EPA / NIEHS).

Each structure is given as a SMILES string. Calls of active or inactive are those of the source. Rule for the calls: active = hit-call score of the fitted dose curve at least 0.9, where 1 is the maximum; inactive = score below 0.9.

Read-out in the experiment: ABC Transporter (ABCB11), ABCB11 (gene 8647)
The experiment can be described thus: LTEA_HepaRG_ABCB11: Life Technologies and Expression Analysis (LTEA) Assay for ABC Transporter (ABCB11) using HepaRG (AID 2283463). Particulars: mRNA level, 48 h; actives raise or lower the signal. As to the method:
LTEA_HepaRG is a cell based, multiplexed-readout assay that uses HepaRG, a human liver cell line, with measurements taken at 48 hours after chemical dosing on a 96-well plate.LTEA_HepaRG_ABCB11 is one of 102 assay component(s) measured in the LTEA HepaRG cell culture assay. It is a marker of Steatosis/NR mediated transport.Data from the assay component LTEA_HepaRG_ABCB11 was analyzed into 1 endpoint. This assay endpoint, LTEA_HepaRG_ABCB11, was analyzed with bidirectional fitting relative to DMSO as the negative control and baseline of activity. Using a type of inducible reporter, measures of mRNA induction for gain or loss-of-signal activity can be used to understand regulation of transcription factor activity. To generalize the intended target to other relatable targets, this assay endpoint is annotated to the transporter intended target family, where the subfamily is ABC transporter.
A total of 1060 chemcials from the ToxCast library were tested in eight-point concentration-response experiments. Cell culture and cytotoxicity assays were conducted at Thermo Fisher Scientific's Custom Services facility (Madison, WI). A single lot of human HepaRG cells (Thermo Fisher Scientific, Frederick, MD) was used for the cell culture experiments. 96-well format collagen type I coated plates of human HepaRG cells were prepared using established methods. Briefly, cryopreserved HepaRG cells were thawed, plated at a density of approximately 100,000 cells/well in HepaRG Thaw, Plate, and General Purpose media (HPRG770, Thermo Fisher Scientific), and incubated for 48 hours. 0.5% DMSO was selected as vehicle control to balance the requisite need of DMSO in HepaRG cultures to maintain differentiation (for example, baseline metabolism, proportions of hepatocytes vs. cholangiocytes), while enabling further hepatic receptor pathway activation (for example, PXR and CAR) in response to chemical exposure. 48 hours after plating, the culture medium was replaced with HepaRG Serum-Free Incudtion Media. Cells were exposed to each test chemical in duplicate and maintained in CO2 incubators for another 48 hours. Chemical plates were thawed to room temperature and 200x concentrations of treatment groups were prepared. 8-point conentration-reponse curves were made with the highest exposure at 100 uM, followed by half-log dilutions, all in 0.5% DMSO. Each test plate contained variouse controls, induction positive controls (1mM phenobarbital), cytotoxicity positive controls ([…] aflatoxin B1), vehicle controls (0.5% DMSO), and total lysis controls (0.5% DMSO). Cell morphology images were taken using an Essen IncuCyte FLR automated microscope, with six 96-well plates imaged in about 24 minutes. Images were captured and exported and JPEG files. Spent culture media was transfered to black-well plates for the LDH assay, and remaining media was sorted at -80 C for later use. Cells were treated with RLT buffer and frozen until shipped for gene expression analysis. Total RNA was isolated from the cell suspension in 75 uL of Buffer RLT (Qiagen, Germantown, MD 20874) by Quintiles/Expression Analysis (Durham, NC) using a custom isolation procedure. Total RNA from each plate well was transferred to a preamplification plate. Fluidigm's 96.96 Dynamic ArrayTM (Fluidigm, Amsterdam, the Netherlands) technology was used for gene expression analyses by quantitative reverse transcription polymerase chain reaction (qRT-PCR, performed by Quintiles/Expression Analysis, Durham, NC)89. Standard TaqManTM Assays (Applied Biosystems/ThermoFisher Scientific, Foster City, CA) were used to assess the expression of 93 genes selected based on their selectivity and sensitivity to important hepatic receptors known to be modulated by environmental chemicals; importance in human hepatocyte functionality; and hepatotoxicity. […]
For `CCCCCCCc1ccc(O)cc1`, the result was inactive.

In the case of `c1ccc2c(c1)Nc1ccccc1S2`, the result was inactive. For `c1nc[nH]n1`, the call was inactive. Then `CCOC(=O)c1ccccc1C(=O)OCC`, with “inactive”; and `O=P(Oc1ccccc1)(Oc1ccccc1)Oc1ccccc1`, with “inactive”; and `CC(C)(C)OOC(C)(C)C`, with “inactive”.

In the case of `[N-]=[N+]=[N-]`, the outcome was inactive. Then `O=C(O)C(Cl)Cl`, with “inactive”. As for `ClC(Cl)(Cl)c1ccccc1`, the entry is “inactive”; as for `c1cc2c3c(cccc3c1)CC2`, “inactive”. As for `Cc1ccc([N+](=O)[O-])cc1C`, the entry is “inactive”.

As to `COCCOCCO`, the outcome was inactive.

As for `ClC1=C(Cl)C2(Cl)C3C(Cl)C(Cl)CC3C1(Cl)C2(Cl)Cl` (stereo not given), the compound was called inactive. Then `CCN(CC)c1ccccc1`, with “inactive”; and `CCC1(c2ccccc2)C(=O)N=C(O)NC1=O` (stereo not given), with “inactive”; and `CCNc1nc(Cl)nc(NC(C)(C)C)n1`, with “inactive”. Then `CCCN(CCC)c1c([N+](=O)[O-])cc(C(C)C)cc1[N+](=O)[O-]`, with “inactive”; and `Cc1cccc(N)c1`, with “inactive”. Then `Nc1cc2c3c(c1)C(c1ccccc1)=N[C@@H](NC(=O)c1cccnc1)C(=O)N3CC2`, with “inactive”; and `OCC1CO1` (stereo not given), with “inactive”. On to `O=C(O)C1C(C(=O)O)C2(Cl)C(Cl)=C(Cl)C1(Cl)C2(Cl)Cl` (stereo not given), for which the outcome was inactive. As for `CCOS(=O)(=O)OCC`, the entry is “inactive”; as for `CCCCN(CCCC)SN(C)C(=O)Oc1cccc2c1OC(C)(C)C2`, “inactive”.

For the compound `CCC(C)(C)c1ccc(O)cc1`, the result was inactive. As for `CCCCN(CCCC)N=O`, the entry is “inactive”. Then `CN(C)C(=O)Cl`, with “inactive”; and `CCOP(=S)(OCC)SCSCC`, with “inactive”.

For the compound `CCCCc1ccccc1`, the compound was classed as inactive.

For the compound `c1ccc(OP(Oc2ccccc2)Oc2ccccc2)cc1`, the outcome was inactive. As for `CCOc1ccc(C(C)(C)COCc2cccc(Oc3ccccc3)c2)cc1`, the entry is “inactive”. Then `CC(Cl)(Cl)C(=O)O`, with “inactive”. Then `CSC(C)(C)C=NO`, with “inactive”; and `O=[N+]([O-])c1ccc(Cl)c(Cl)c1`, with “inactive”. For the compound `Nc1ccc2ccccc2c1`, the compound was classed as inactive. As for `CCOP(=S)(Oc1ccc([N+](=O)[O-])cc1)c1ccccc1` (stereo not given), the entry is “inactive”; as for `O=[N+]([O-])c1ccccc1`, “inactive”; as for `Cc1ccc(N)cc1N`, “inactive”. Then `O=P1(N(CCCl)CCCl)NCCCO1` (stereo not given), with “inactive”. On to `CC(Cc1ccc(OCC(=O)O)cc1)NCC(O)c1csc(C(F)(F)F)n1` (stereo not given), for which the outcome was inactive. As for `ClC(Cl)c1ccccc1`, the entry is “inactive”.
